This note sets out measurements from PubChem BioAssay (NCATS).

Test [1] can be described thus: P-glycoprotein substrates identified in KB-3-1 adenocarcinoma cell line, qHTS therapeutic library screen (AID 1346986). Also: nearly all actives have a fitted effect of over 60% in size. The method in brief:
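Using luminescence to quantify ATP, parental and P-gp-overexpressing KB cells were compared after 72 h compound titration. KB-8-5-11 was also run with the P-gp inhibitor tariquidar.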

A short description of test [2]: P-glycoprotein substrates identified in KB-8-5-11 adenocarcinoma cell line, qHTS therapeutic library screen (AID 1346987). Also: nearly all actives have a fitted effect of over 65% in size. As to activity change, negative = cytotoxicity: series mostly up to about 44 µM; % is scaled to controls: 0 for no effect and ±100 for the full control effect. The method in brief: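 In this qHTS, P-gp-rich KB-8-5-11 cells received library compounds across a concentration range. Viability was quantified by luminescence after 72 h at 37 degree C.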

Each structure is given as a SMILES string. Inconclusive results are not listed. Unmarked numbers belong to inactive results. Calls of active or inactive are those of the source. Calls follow the shape of the dose curve; as a rule, active = well fitted curve in the direction sought with a large enough effect; inconclusive = small, poorly fitted or top-dose-only effect, or another doubt; inactive = no such curve, though single readings can be large; an effect the other way counts as inactive or inconclusive.

With `CC(=O)CC1CCC(C(C)C(=O)OCC(O)CO)O1` (centres undefined), the Potency result in test [1] and in test [2] was “inactive” each time.

For the compound `CC1=C2C(O)C(=O)OC(c3ccoc3)C2(C)CCC1O` (centres undefined), the Potency entry in test [1] and in test [2] was “inactive” each time.

Regarding `CCn1cc(NC(=S)Nc2cc(Cl)ccc2OC)c(C(N)=O)n1`, the Potency entry in test [1] and in test [2] was “inactive” each time.

Take `Cc1cc(=O)oc2c(C=O)c(O)ccc12`: the Potency result in test [1] and in test [2] was “inactive” each time.

`C[C@H](CCC(=O)O)[C@H]1CC[C@H]2[C@@H]3C[C@H](O)[C@@H]4C[C@H](O)CC[C@]4(C)[C@H]3CC[C@]12C`: the Potency entry in test [1] and in test [2] was “inactive” in each case.

For `CC1=C(C(=O)O)/C(=C\CO[C@@H]2O[C@H](CO)[C@@H](O)[C@H](O)[C@H]2O)C(OC(=O)/C=C\c2ccc(O)cc2)C1` (some centres undefined), the Potency result in test [1] and in test [2] was “inactive” each time.

Take `C=C(C)C(=O)O[C@H]1C[C@@](C)(O)C(=O)CC(O)/C(C)=C\[C@H]2OC(=O)C(=C)[C@H]12` (some centres undefined): the Potency result in test [1] and in test [2] was “inactive” in each case.

Regarding `CNC12CC3C[C@@](C)(C1)C[C@](C)(C3)C2`, the Potency entry in test [1] and in test [2] was “inactive” each time.

For the compound `C[C@H]1CC[C@@H]2N(C1)C[C@@H]1[C@H]([C@@H](O)[C@H](O)[C@]3(O)[C@H]1C[C@@]14OC5(O)[C@@H](C[C@@H](O)[C@@H]31)[C@]4(C)CC[C@@H]5O)[C@]2(C)O`, the Potency entry in test [1] and in test [2] was “inactive” each time.

For the compound `CCOC(=O)C(CCc1ccccc1)NC(C)C(=O)N1C(=O)N(C)CC1C(=O)O` (centres undefined), the Potency result in test [1] and in test [2] was “inactive” in each case.

As to `CC(=O)OC1/C(C)=C/C(=O)C(OC(C)=O)C(C)(C)/C=C/C(C)C(=O)C2(OC(C)=O)CC(C)C(OC(=O)c3ccccc3)C12` (centres undefined), the Potency result in test [1] and in test [2] was “inactive” in each case.

As to `Cn1c2ccc(F)cc2c2c(C(=O)N3CCCC3)cn(-c3ccccc3)c(=O)c21`, the Potency entry in test [1] and in test [2] was “inactive” throughout.

For `COc1c(C)c(OCC(O)C(C)(C)O)cc2c1COC2=O` (centres undefined), the Potency result in test [1] and in test [2] was “inactive” throughout.

Consider `CC(=O)N[C@H]1[C@H](O[C@H]2CC[C@@]3(C)C(CC[C@]4(C)C3CC=C3[C@@H]5CC(C)(C)CC[C@]5(C(=O)OC5OCC(O)C(O)C5O)CC[C@]34C)C2(C)C)O[C@H](COC2OC(C)C(O)C(OC3OC(C)C(O)C(O)C3O)C2O)[C@@H](O)[C@@H]1O` (some centres undefined), for which the outcome in test [1] was “inactive [at 9.29 µM]”. In addition, in test [2], the activity change, negative = cytotoxicity was 4.96% [at 9.29 µM].

As to `CC(C)C(=O)OC[C@H]1O[C@H](O[C@H]2O[C@H](CO)[C@@H](O)[C@H](O)[C@H]2O)[C@H](O)[C@@H](O)[C@@H]1O`, the Potency result in test [1] and in test [2] was “inactive” each time.

Regarding `CC1C(=O)OCC2=CCN3CCC(OC(=O)C(C)(O)C1(C)O)C23` (centres undefined), the Potency result in test [1] and in test [2] was “inactive” in each case.

As for `CC(=O)O[C@@H]1[C@@H](O)[C@H](O[C@H]2CC[C@]34C[C@]35CC[C@]3(C)[C@@H]([C@@]6(C)CC[C@@H](C(C)(C)O)O6)[C@@H](O)C[C@@]3(C)[C@@H]5C[C@H](O[C@@H]3O[C@H](CO)[C@@H](O)[C@H](O)[C@H]3O)[C@H]4C2(C)C)OC[C@H]1O`, the Potency result in test [1] and in test [2] was “inactive” each time.

`N#C[C@@H]1CCCN1C(=O)CNC12CC3CC(CC(O)(C3)C1)C2`: the Potency result in test [1] and in test [2] was “inactive” throughout.

Take `COc1cc([C@H]2c3cc(O)c(OC)cc3C[C@@H](CO[C@@H]3O[C@H](CO)[C@@H](O)[C@H](O)[C@H]3O)[C@@H]2CO)ccc1O`: the Potency result in test [1] and in test [2] was “inactive” in each case.

`CN[C@H](CC(C)C)C(=O)N[C@H]1C(=O)N[C@@H](CC(N)=O)C(=O)N[C@H]2C(=O)N[C@H]3C(=O)N[C@H](C(=O)N[C@H](C(=O)O)c4cc(O)cc(O)c4-c4cc3ccc4O)[C@H](O[C@H]3C[C@](C)(N)[C@@H](O)[C@H](C)O3)c3ccc(c(Cl)c3)Oc3cc2cc(c3O[C@@H]2O[C@H](CO)[C@@H](O)[C@H](O)[C@H]2O[C@H]2C[C@](C)(NCc3ccc(-c4ccc(Cl)cc4)cc3)[C@@H](O)[C@H](C)O2)Oc2ccc(cc2Cl)[C@H]1O`: the Potency result in test [1] and in test [2] was “inactive” each time.

As for `Cc1ccc(Cc2c(C)nc3nc(SCC(=O)NCCN4CCNCC4)nn3c2C)cc1`, the Potency entry in test [1] and in test [2] was “inactive” throughout.

In the case of `COc1cc(C(=O)OC[C@@]2(O)CO[C@@H](O[C@H]3[C@H](Oc4ccc(C(=O)O)cc4OC)O[C@H](CO)[C@@H](O)[C@@H]3O)[C@@H]2O)ccc1O`, the Potency entry in test [1] and in test [2] was “inactive” each time.

On to `CC1(C)CC[C@]2(C(=O)O[C@@H]3O[C@H](CO[C@@H]4O[C@H](CO)[C@@H](O)[C@H](O)[C@H]4O[C@@H]4O[C@H](CO)[C@@H](O)[C@H](O)[C@H]4O)[C@@H](O)[C@H](O[C@@H]4O[C@H](CO)[C@@H](O)[C@H](O)[C@H]4O)[C@H]3O)CC[C@]3(C)C(=CCC4[C@@]5(C)CC[C@@H](O)[C@@](C)(C(=O)O[C@@H]6O[C@H](CO)[C@@H](O)[C@H](O)[C@H]6O)C5CC[C@]43C)[C@@H]2C1` (some centres undefined), for which the outcome in test [1] and in test [2] was “inactive [at 9.29 µM]” each time.

On to `C=C(C(=O)O)[C@H]1C[C@]2(C)[C@@H](O)CC[C@]23O[C@H]1C[C@@H]3C`, for which the Potency entry in test [1] and in test [2] was “inactive” in each case.

Regarding `C=C1C[C@]23C[C@H]1CC[C@H]2[C@@]1(C)CCC[C@@]2(C)C(=O)O[C@@H]([C@@H]3O)[C@@H]12`, the Potency entry in test [1] and in test [2] was “inactive” in each case.

Consider `CCc1c(-c2ccccc2)c(-c2ccccc2)nn1-c1ccccc1-c1cccc(OCC(=O)O)c1`, for which the Potency result in test [1] and in test [2] was “inactive” throughout.

Take `O=C1NC2CCc3nc4ccccc4c(=O)n3C2=Nc2ccccc21` (centres undefined): the Potency result in test [1] and in test [2] was “inactive” each time.

For `O=C(O[C@H]1[C@@H]2C=CO[C@@H](O[C@@H]3O[C@H](CO)[C@@H](O)[C@H](O)[C@H]3O)[C@@H]2[C@@]2(CO)O[C@@H]12)c1ccccc1`, the Potency result in test [1] and in test [2] was “inactive” in each case.

On to `CC1CCC23COC(=O)C2=CC(O)CC3C1(C)CCC1=CC(O)OC1=O` (centres undefined), for which the Potency entry in test [1] and in test [2] was “inactive” throughout.

Turning to `CC/C=C\CCO[C@@H]1O[C@H](CO[C@@H]2OC[C@H](O)[C@H](O)[C@H]2O)[C@@H](O)[C@H](O)[C@H]1O`, the Potency entry in test [1] and in test [2] was “inactive” each time.

Consider `O=C(Nc1ccn[nH]1)c1c(F)cccc1F`, for which the Potency entry in test [1] and in test [2] was “inactive” in each case.

For `C=C(C(=O)O)C1CCC2(C)CCC(O)C(=C)C2C1` (centres undefined), the Potency entry in test [1] and in test [2] was “inactive” throughout.

For `CC(C)(C)c1ccc(S(=O)(=O)Nc2ccc(Cl)cc2C(=O)c2cc[n+]([O-])cc2)cc1`, the Potency entry in test [1] and in test [2] was “inactive” throughout.

Turning to `C[C@@H]1O[C@@H](O[C@H]2[C@@H]3C=CO[C@@H](O[C@@H]4O[C@H](CO)[C@@H](O)[C@H](O)[C@H]4O)[C@@H]3[C@@]3(CO)O[C@@H]23)[C@H](OC(=O)/C=C/c2ccccc2)[C@H](O)[C@H]1O`, the Potency entry in test [1] and in test [2] was “inactive” throughout.

As to `CC(=O)OCC1(O)CCC2C(COC3OC(CO)C(O)C(O)C3OC(=O)/C=C/c3ccc(O)cc3)=COC(OC(=O)CC(C)C)C21` (centres undefined), the Potency result in test [1] and in test [2] was “inactive” in each case.

As for `C=CC(C)(C)C12C=C(OC)C(=O)N3C(C(C)C)C(=O)NC31N(OC)c1ccccc12` (centres undefined), the Potency entry in test [1] and in test [2] was “inactive” in each case.

As to `CC1(C)C=CN2C(=O)C3=CCCN3C(=O)[C@@H]2C[C@@]12Nc1ccccc1C2=O`, the Potency result in test [1] and in test [2] was “inactive” throughout.
